Assay results from PubChem BioAssay AID1240 (Sanford-Burnham Center for Chemical Genomics, 2008).
Among all 50,000 compounds or so, about 800 (1.6%) showed an effect of 50% or more. This excerpt belongs to a sample that is enriched for strong results.

The molecules below were run against Bcl-2-like protein 10 (Homo sapiens) (UniProt Q9HD36) (assay: Phenotype converters, Bcl-B/TR3 peptide binding displacement, primary biochemical FP (AID 1240;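 also: 0% = Bcl-B with tracer peptide and DMSO and 100% = tracer peptide lacking Bcl-B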)). Settings: GST-Bcl-B / FITC-TR3 peptide fluorescence polarization; stronger effect = higher value; compound at 3.75 mg/L.
Bcl-2-like protein 10 (Homo sapiens), sequence (Q9HD36 whole entry, looked up): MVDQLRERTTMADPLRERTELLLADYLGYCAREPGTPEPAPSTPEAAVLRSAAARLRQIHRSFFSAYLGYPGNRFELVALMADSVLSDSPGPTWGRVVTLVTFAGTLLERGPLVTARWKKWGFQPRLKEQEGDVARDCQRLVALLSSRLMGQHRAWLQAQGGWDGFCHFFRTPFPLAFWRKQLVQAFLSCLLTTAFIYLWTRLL
COc1ccc(-c2ccc(/C=C3\C(=O)NC(=O)N(c4ccc(Cl)cc4)C3=O)o2)c([N+](=O)[O-])c1 gave a displacement of 47%.
Cc1ccc(N=C2NC(=O)/C(=C\c3ccc(C)o3)S2)cc1 showed a displacement of -9.8%.
O=C(c1ccco1)N(C(=O)c1ccco1)c1cc(C(F)(F)F)ccc1Cl gave a displacement of -3.3%.
In the case of CCOC(=O)CC(=O)CSc1nc(C)c2cc(OCC)ccc2n1, the displacement is reported as 67.2%.
With O=C(CSc1nc2ccccc2o1)NCc1ccco1 the displacement was -19.3%.
With Cc1cc2[nH]c(=O)cc(-c3ccccc3)n2n1 the displacement was -5.3%.
COc1ccc(OC)c2c1C(=O)c1ccccc1C2=O was tested, and the displacement was 101%.
With COc1ccc(CSc2nc3ccccc3n2C)cc1F the displacement was -9.9%.
In the case of Cc1ccc(-c2nc(N/N=C/c3ccccc3O)c3ccccc3n2)cc1, the displacement is reported as 76.2%.
Cc1n[nH]c(C)c1Sc1ccccc1N=Cc1cc(Cl)ccc1O showed a displacement of 0%.
With Cc1ccc(S(=O)(=O)Nc2ccccc2C(O)C[N+](=O)[O-])cc1 (stereo not drawn) the displacement was -4.2%.
Molecule COc1cc(/C=C(\C#N)c2nc3ccccc3[nH]2)c(Br)cc1O has a displacement of -96.8%.
Cc1ccc(OCCOc2ccc(Br)cc2C=C2C(=O)NC(=S)NC2=O)cc1 showed a displacement of -23.5%.
Work on S=C1NC(c2ccccc2)=NCN1c1ccccc1 yielded a displacement of 1.8%.
In the case of Cc1ccc(/C=C(/C#N)c2nc3ccc(C)cc3[nH]2)cc1, the displacement is reported as 4.5%.
CC(C)C(=O)Nc1cc(C(F)(F)F)cc(C(F)(F)F)c1 showed a displacement of -2.9%.
Molecule CCOc1cc(/C=C2\SC(=S)N(CCS(=O)(=O)O)C2=O)ccc1O has a displacement of -60.3%.
With O=C(Nc1ccc2oc(-c3ccccc3)nc2c1)c1ccncc1 the displacement was -3.2%.
O=C(Cc1ccccc1)Nc1ccc(Cl)c(-c2nc3ncccc3o2)c1 showed a displacement of 7.3%.
Work on COc1ccc(/C=C2\SC(=O)N(CCC(=O)Nc3ccccc3C)C2=O)cc1OC yielded a displacement of 79.4%.
With O=C1C(NC2CCCCC2)=C(N2CCCCC2)C(=O)c2ccccc21 the displacement was 7.4%.
Cc1cc(C)c2oc(-c3ccc(NC(=O)COc4ccccc4[N+](=O)[O-])cc3)nc2c1 showed a displacement of 89.3%.
Molecule CCN(CC)CCCCOc1ccc(Cl)cc1C has a displacement of -7.4%.
Work on CCOC(=O)C1=C(C)N=c2s/c(=C/c3ccc(F)cc3)c(=O)n2C1c1cccc([N+](=O)[O-])c1 (stereo not drawn) yielded a displacement of 7.1%.
O=C1NC(=O)N(c2ccc(Cl)cc2)C(=O)/C1=C/c1ccc(-c2ccc(Cl)cc2[N+](=O)[O-])o1 was tested, and the displacement was 10.6%.
N#C/C(=C/c1ccc(F)cc1)C(=O)Nc1cccc(Br)c1 showed a displacement of -19.5%.
With COc1ccc(Nc2ncnc3ccc(C)cc23)cc1 the displacement was 9%.
COc1ccc(C2CC(=O)C3=C(C2)Nc2ccccc2NC3c2cccc3ccccc23)cc1OC (stereo not drawn) was tested, and the displacement was 1.8%.
CCOc1ccc2nc(NC(=O)c3ccccc3O)sc2c1 showed a displacement of -1%.
O=C(CSc1nc2sc3c(c2c(=O)[nH]1)CCCC3)NCc1ccccn1 showed a displacement of -0.6%.
In the case of CCN1CCN(Cc2c(O)ccc3ccccc23)CC1, the displacement is reported as 13.6%.
COc1ccccc1/C=C1\C=C(c2ccc(Cl)cc2)OC1=O gave a displacement of 9.6%.
Molecule Cc1oc2c(CN3CCN(C)CC3)c(O)ccc2c(=O)c1-c1nc2ccccc2s1 has a displacement of 11.7%.
COC(=O)c1sc2nc(-c3ccccc3)nc(N3CCOCC3)c2c1C gave a displacement of 47.3%.
CCCCCC(=O)N1c2ccccc2NC2=C(C(=O)CC(c3ccc(OC)cc3)C2)C1c1ccco1 (stereo not drawn) gave a displacement of -3.9%.
In the case of Cn1c(/C=C/c2ccc3c(c2)OCO3)nc2ccccc2c1=O, the displacement is reported as 1.3%.
NC1=NC(=O)/C(=C\c2ccccc2Cl)S1 gave a displacement of 13.2%.
Work on CCOC(=O)c1c(NC(=O)COc2c(C)cc(C)cc2C)sc(C(=O)Nc2ccccc2)c1C yielded a displacement of 13.1%.
CC(C)Cc1nnc(NC(=O)Nc2ccc(Cl)c(Cl)c2)s1 gave a displacement of 3.9%.
Molecule Cc1c(Cl)cccc1NC(=O)C1c2ccccc2Oc2ccccc21 has a displacement of 11.9%.
O=C(Cc1ccc(Br)cc1)N1CCN(c2ccccc2)CC1 was tested, and the displacement was 9.8%.
Molecule CC(=O)Oc1ccccc1/C=C1\C=C(c2ccc(Cl)cc2)OC1=O has a displacement of 108%.
N#C/C(=C/c1ccc(C(=O)O)cc1)C(=O)Nc1cccc(Br)c1 was tested, and the displacement was -2.2%.
Molecule COc1ccc(/C=C2/Sc3ccccc3C2=O)cc1Br has a displacement of 116%.
In the case of COc1ccc(S(=O)(=O)N2CCN(C3CC4CCC3C4)CC2)cc1 (stereo not drawn), the displacement is reported as -1.9%.
Cc1ccc(N2C(=O)Cn3c2nc2c3c(=O)n(C)c(=O)n2C)cc1Cl was tested, and the displacement was -12.5%.
For O=C(/C=C/c1ccc(-c2ccc([N+](=O)[O-])cc2)o1)c1cc2ccccc2o1, the displacement was 190%.
COc1ccc(/C(N)=N/OC(=O)c2ccc(Cl)cc2)cc1 gave a displacement of 83.7%.
Molecule CCCOP(=O)(OCCC)C(Nc1ccc(Cl)cc1)c1ccc(Br)cc1 (stereo not drawn) has a displacement of 17.1%.
For COc1ccc(NC(=O)CSCCc2ccccn2)c([N+](=O)[O-])c1, the displacement was 10.5%.
With Cc1ccc(OCCOc2ccccc2/C=C2/SC(=S)N(C)C2=O)cc1 the displacement was 3.3%.
Cc1ccsc1/C=C1/SC(N2CCCC2)=NC1=O was tested, and the displacement was 1.4%.
Work on N#Cc1c(NCc2ccccc2)ncc2c1Nc1ccccc1C2 yielded a displacement of 112%.
In the case of O=C1OC(c2ccc(Br)cc2)=C/C1=C\C=C\c1ccccc1, the displacement is reported as -8.3%.
In the case of Cc1ccccc1NC(=O)c1cc2ccccc2c(/C=N/n2cnnc2)c1O, the displacement is reported as 109%.
Cc1ccc(N(CC(=O)N(Cc2ccccc2)Cc2ccccc2)S(C)(=O)=O)cc1 was tested, and the displacement was -7.5%.
For COc1ccc(Cc2nnc(NC(=O)Nc3ccccc3)s2)cc1, the displacement was 11.9%.
With Cc1no[n+]([O-])c1COc1cccc(/C=C2\SC(=S)NC2=O)c1 the displacement was -27.6%.
